Results reported in PubChem BioAssay (Tox21).
Records with an inconclusive call do not appear. Active and inactive are the calls of the source. Unless noted, calls come from the whole dose curve; as a rule, active = well fitted curve in the direction sought with a large enough effect in the repeat runs; inconclusive = weak or mixed curves; inactive = no such curve, though single readings can be large; an effect the other way counts as inactive or inconclusive.

Assays:
[1] = target: Androgen receptor (Homo sapiens) (UniProt P10275); test: qHTS assay to identify small molecule antagonists of the androgen receptor (AR) signaling pathway using the MDA cell line in the presence of 0.5 nM R1881 (AID 1259243); note: potency is the fitted concentration of half-maximal effect; nearly all actives have a fitted effect of over 50% in size
Summary of the method: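 Luminescence from an AR/GR-responsive MMTV-luciferase construct in MDA-kb2 breast carcinoma cells, read 30 min after ONE-Glo, following 16 hr co-treatment with compounds and 0.5 nM R1881.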

[2] = target: Estrogen receptor (Homo sapiens) (UniProt P03372); test: qHTS assay to identify small molecule antagonists of the estrogen receptor alpha (ER-alpha) signaling pathway using the BG1 cell line in the presence of 0.1 nM 17-beta-estradiol (AID 1259244); note: nearly all actives have a fitted effect of over 50% in size; note: potency is the fitted concentration of half-maximal effect
Summary of the method: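 Luciferase signal from VM7Luc4E2 ERE-reporter cells, co-dosed with test compound and 0.1 nM final 17beta-estradiol for 22 h, read with ONE-Glo.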

[3] = qHTS assay to identify small molecule HDAC inhibitors (AID 1259364); note: potency is the fitted concentration of half-maximal effect;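 note: wild-type HCT-116 cells with endogenous class I/II HDAC activity; nearly all actives have a fitted effect of over 45% in size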
Summary of the method: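 HCT-116 wt cells, 1,500/well, overnight attach. Compounds (DMSO) 2 h, 37 °C. HDAC-Glo I/II, 30 min RT. Luminescence.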

[4] = qHTS assay to identify small molecule agonists of the sonic hedgehog signaling (Shh) pathway (AID 1259368; calls by dose curve;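 note: NIH/3T3-derived 3T3Gli1-Luc cells carrying a stable Gli1-driven firefly luciferase reporter; series mostly up to about 92 µM; nearly all actives have a fitted effect of over 15% in size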)
Summary of the method: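 Following a 24 hr incubation with DMSO-dissolved compounds at 37 C, 5% CO2, Gli1-Luc NIH/3T3-derived cells received luciferase reagent for 30 min at room temperature prior to luminescence measurement.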

[5] = qHTS assay to identify small molecule antagonists of the sonic hedgehog signaling (Shh) pathway (AID 1259369; calls by dose curve; note: nearly all actives have a fitted effect of over 45% in size; note: potency is the fitted concentration of half-maximal effect)
Summary of the method: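 Read-out is luminescence from a firefly luciferase gene controlled by the Gli1 response element, in 3T3Gli1-Luc cells pre-incubated 4hr then exposed to compounds and conditioned medium for 24hr.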

[6] = target: Estrogen receptor beta (Homo sapiens) (UniProt Q92731); test: qHTS assay to identify small molecule agonists of the estrogen receptor beta (ER-beta) signaling pathway (AID 1259377; active = well fitted activation curve with a large enough effect in the signal ratio in the repeat runs, not every such curve was filed as active; the % refers to the signal ratio)
Summary of the method: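 Ratiometric beta-lactamase FRET read-out came after 2 h substrate loading at room temperature. It followed 16 h compound treatment at 37C of GripTite HEK293T cells carrying a UAS-bla reporter, plated in 2% charcoal-stripped FBS medium.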

[7] = qHTS assay to identify small molecule agonists of the estrogen receptor beta (ER-beta) signaling pathway - cell viability counter screen (AID 1259380); note: nearly all actives have a fitted effect of over 30% in size; note: potency is the fitted concentration of half-maximal effect
Summary of the method: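 Compounds dissolved in DMSO were pin-transferred onto ER-beta-UAS-bla HEK293T cells that had settled 6 hr, and exposure ran 16 hr at 37C. Following the reporter read, CellTiter-Glo luminescence after 30 min at room temperature indicated cytotoxicity.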

[8] = target: Androgen receptor (Homo sapiens) (UniProt P10275); test: qHTS assay to identify small molecule agonists of the androgen receptor (AR) signaling pathway in the presence of an antagonist (AID 1259381; calls by dose curve; note: nearly all actives have a fitted effect of over 15% in size)
Summary of the method: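 Plated MDA-kb2 cells (3,000/well) were pre-incubated 5hr, given nilutamide (3.0uM final) or buffer, then dosed with compounds in DMSO at 15 concentrations. Luciferase activity was quantified by luminescence after 16hr at 37C.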

[9] = qHTS assay to identify small molecule antagonists of the estrogen receptor beta (ER-beta) signaling pathway - cell viability counter screen (AID 1259382); note: nearly all actives have a fitted effect of over 55% in size; note: potency is the fitted concentration of half-maximal effect
Summary of the method: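 CellTiter-Glo ATP luminescence measured after the LiveBLAzer read in the same wells; ER-beta-UAS-bla HEK293T cells, 16 hr compound treatment with 1nM 17-beta-estradiol agonist at 37C, 5% CO2.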

[10] = target: Estrogen receptor (Homo sapiens) (UniProt P03372); test: qHTS assay to identify small molecule agonists of the estrogen receptor alpha (ER-alpha) signaling pathway in the presence of an antagonist (AID 1259383; calls by dose curve; note: top concentration of the series differs between compounds; nearly all actives have a fitted effect of over 15% in size)
Summary of the method: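 Luminescent ERE-luciferase reporter, VM7Luc4E2 cells (endogenous ER-alpha); 10.0nM ICI-182,780 final; 15-point compound titration; 22hr at 37C; ONE-Glo, 30min RT.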

[11] = qHTS assay to identify small molecule agonists or antagonists of the thyroid stimulating hormone receptor (TSHR) signaling pathway - wild type cell line counter screen (AID 1259384; calls by dose curve)
Summary of the method: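 Wild-type Hek293 cells, 800/well, 18 h at 37C, then compound with Ro20-1724 for 30 min RT. cAMP by HTRF (cAMP-d2/anti-cAMP cryptate), 1 h RT, fluorescence read. 15 concentrations, triplicates.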

[12] = qHTS assay to identify small molecule agonists of the estrogen receptor alpha (ER-alpha) signaling pathway in the presence of an antagonist - cell viability counter screen (AID 1259386);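 note: series mostly up to about 92 µM; cells exposed to compounds for 22 h at 37 °C before the viability read; nearly all actives have a fitted effect of over 30% in size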
Summary of the method: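 Using estrogen-depleted VM7Luc4E2 cells, the 15-concentration compound series was applied together with 10.0nM ICI-182,780 and incubated 22hr at 37C/5% CO2. Cell viability was then scored by CellTiter-Fluor.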

[13] = qHTS assay to identify small molecule HDAC inhibitors - cell viability counter screen (AID 1259365); note: nearly all actives have a fitted effect of over 50% in size; note: potency is the fitted concentration of half-maximal effect
Summary of the method: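 CellTiter-Glo luminescence (30 min, room temperature) reported viability after a 2 h compound exposure at 37 C. Cells: wild-type HCT-116, 1,500 per well, seeded the night before.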

[14] = qHTS assay to identify small molecule agonists of the sonic hedgehog signaling (Shh) pathway - cell viability counter screen (AID 1259366); note: nearly all actives have a fitted effect of over 50% in size; note: potency is the fitted concentration of half-maximal effect
Summary of the method: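 Cytotoxicity counter screen: CellTiter-Fluor reagent added after 23 h compound exposure, then 1 h at 37C and fluorescence read. Cells were 3T3 Gli1-Luc, seeded 2,000 per well and dosed 4 h post-plating.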

[15] = qHTS assay to identify small molecule antagonists of the sonic hedgehog signaling (Shh) pathway - cell viability counter screen (AID 1259367); note: nearly all actives have a fitted effect of over 55% in size; note: potency is the fitted concentration of half-maximal effect
Summary of the method: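 Fluorescence read-out (CellTiter-Fluor, 1 hr at 37C) taken after 23 hr compound treatment of 3T3 Gli1-Luc cells stimulated with conditioned medium. Cells were seeded at 2,000 per well and pre-incubated 4 hr.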

[16] = target: Estrogen receptor beta (Homo sapiens) (UniProt Q92731); test: qHTS assay to identify small molecule antagonists of the estrogen receptor beta (ER-beta) signaling pathway (AID 1259378; active = well fitted inhibition curve with a large enough effect in the signal ratio in the repeat runs, not every such curve was filed as active; the % refers to the signal ratio; note: potency is the fitted concentration of half-maximal effect)
Summary of the method: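 ER-beta-UAS-bla HEK293T cells in 2% charcoal-stripped FBS medium treated with compound plus 1nM final 17-beta-estradiol for 16 hr at 37C. Beta-lactamase reporter read by FRET substrate fluorescence after 2 hours at room temperature.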

[17] = qHTS assay to identify small molecule agonists of the androgen receptor (AR) signaling pathway in the presence of an antagonist - cell viability counter screen (AID 1259379); note: nearly all actives have a fitted effect of over 25% in size; note: potency is the fitted concentration of half-maximal effect
Summary of the method: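 Each compound was tested at 15 concentrations on MDA-kb2 cells in the presence of 3.0uM nilutamide. Viability was measured by CellTiter-Fluor fluorescence after a 16 hr incubation at 37C in a CO2-free atmosphere.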

[18] = qHTS assay to identify small molecule phospholipidosis (PLD) inducers (AID 1259344; active = well fitted curve in the direction sought with a large enough effect; an effect the other way counts as inactive or inconclusive)
Summary of the method: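 Read-out is LipidTOX Red fluorescence (ex 595/em 615) imaged in HepG2 cells after 24 h compound exposure at 37 C, with Hoechst nuclear counterstain (ex 352/em 461) allowing per-cell normalisation.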

[19] = target: Thyrotropin receptor (Homo sapiens) (UniProt P16473); test: qHTS assay to identify small molecule antagonists of the thyroid stimulating hormone receptor (TSHR) signaling pathway (AID 1259385; calls by dose curve; note: nearly all actives have a fitted effect of over 20% in size; note: potency is the fitted concentration of half-maximal effect)
Summary of the method: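 TSHR-HEK293 cells (800/well) plated 18 h, then compounds with Ro20-1724 and TSH at 1.5 ng/mL final, 30 min at room temperature. cAMP quantified by HTRF (cAMP-d2/anti-cAMP-cryptate, 1 h); 15 concentrations in triplicate.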

[20] = target: Progesterone receptor (Homo sapiens) (UniProt P06401); test: qHTS assay to identify small molecule agonists of the progesterone receptor (PR) signaling pathway (AID 1346784; calls by dose curve; note: nearly all actives have a fitted effect of over 30% in size)
Summary of the method: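 Agonist qHTS: compounds pinned onto 3,000 PR-UAS-bla HEK 293T cells per well in charcoal-stripped serum medium, 16hr at 37C, then beta-lactamase activity measured by LiveBLAzer FRET fluorescence after 2 hours at room temperature.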

Measured: Potency

Sequence of Androgen receptor (Homo sapiens) (P10275 whole entry, looked up): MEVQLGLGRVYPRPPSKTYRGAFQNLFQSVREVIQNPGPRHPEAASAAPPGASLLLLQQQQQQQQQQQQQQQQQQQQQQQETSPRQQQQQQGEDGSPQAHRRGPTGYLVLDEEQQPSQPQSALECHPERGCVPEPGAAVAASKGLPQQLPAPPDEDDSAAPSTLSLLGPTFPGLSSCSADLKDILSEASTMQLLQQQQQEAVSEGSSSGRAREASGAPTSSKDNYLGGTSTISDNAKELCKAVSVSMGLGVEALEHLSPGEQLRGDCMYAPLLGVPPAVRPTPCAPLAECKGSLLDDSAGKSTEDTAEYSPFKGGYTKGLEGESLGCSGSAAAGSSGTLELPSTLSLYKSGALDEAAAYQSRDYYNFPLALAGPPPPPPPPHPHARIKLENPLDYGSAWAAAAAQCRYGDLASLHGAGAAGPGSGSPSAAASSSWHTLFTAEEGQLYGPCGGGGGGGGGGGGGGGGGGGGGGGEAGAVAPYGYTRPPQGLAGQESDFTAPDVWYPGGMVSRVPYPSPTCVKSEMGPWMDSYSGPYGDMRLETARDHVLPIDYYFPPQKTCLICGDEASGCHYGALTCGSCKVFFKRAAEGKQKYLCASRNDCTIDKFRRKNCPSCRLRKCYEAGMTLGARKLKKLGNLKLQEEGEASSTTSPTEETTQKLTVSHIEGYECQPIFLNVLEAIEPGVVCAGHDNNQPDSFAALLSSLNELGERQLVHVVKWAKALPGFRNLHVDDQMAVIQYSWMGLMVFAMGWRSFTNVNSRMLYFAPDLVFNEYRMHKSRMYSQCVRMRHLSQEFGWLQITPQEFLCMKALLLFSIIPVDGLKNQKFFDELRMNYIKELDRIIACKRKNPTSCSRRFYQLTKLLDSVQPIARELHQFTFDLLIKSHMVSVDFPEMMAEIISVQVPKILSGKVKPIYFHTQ
Sequence of Progesterone receptor (Homo sapiens) (P06401 whole entry, looked up): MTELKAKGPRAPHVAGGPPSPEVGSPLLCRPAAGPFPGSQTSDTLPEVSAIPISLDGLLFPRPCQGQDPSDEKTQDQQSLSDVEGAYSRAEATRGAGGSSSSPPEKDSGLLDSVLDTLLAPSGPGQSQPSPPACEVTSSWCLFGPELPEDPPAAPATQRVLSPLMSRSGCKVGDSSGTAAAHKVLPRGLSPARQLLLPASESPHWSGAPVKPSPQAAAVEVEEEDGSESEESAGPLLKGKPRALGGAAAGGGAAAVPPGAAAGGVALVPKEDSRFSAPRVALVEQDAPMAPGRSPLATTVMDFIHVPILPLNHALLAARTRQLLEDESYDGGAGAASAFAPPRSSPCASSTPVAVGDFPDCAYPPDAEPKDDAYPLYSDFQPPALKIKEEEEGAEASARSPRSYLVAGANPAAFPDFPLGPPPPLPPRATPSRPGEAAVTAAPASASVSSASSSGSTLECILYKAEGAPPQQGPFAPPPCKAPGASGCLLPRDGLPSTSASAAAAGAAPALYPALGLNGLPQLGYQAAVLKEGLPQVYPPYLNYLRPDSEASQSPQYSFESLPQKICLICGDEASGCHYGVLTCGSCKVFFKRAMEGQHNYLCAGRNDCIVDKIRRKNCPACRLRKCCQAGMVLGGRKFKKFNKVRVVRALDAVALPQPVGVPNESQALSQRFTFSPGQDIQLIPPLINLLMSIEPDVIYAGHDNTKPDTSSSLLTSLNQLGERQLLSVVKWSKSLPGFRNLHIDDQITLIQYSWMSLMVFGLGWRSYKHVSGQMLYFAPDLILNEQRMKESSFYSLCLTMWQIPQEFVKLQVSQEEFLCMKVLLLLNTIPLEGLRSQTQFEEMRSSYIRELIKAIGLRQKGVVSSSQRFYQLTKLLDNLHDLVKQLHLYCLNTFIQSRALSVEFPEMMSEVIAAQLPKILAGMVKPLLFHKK
Sequence of Estrogen receptor (Homo sapiens) (P03372 whole entry, looked up): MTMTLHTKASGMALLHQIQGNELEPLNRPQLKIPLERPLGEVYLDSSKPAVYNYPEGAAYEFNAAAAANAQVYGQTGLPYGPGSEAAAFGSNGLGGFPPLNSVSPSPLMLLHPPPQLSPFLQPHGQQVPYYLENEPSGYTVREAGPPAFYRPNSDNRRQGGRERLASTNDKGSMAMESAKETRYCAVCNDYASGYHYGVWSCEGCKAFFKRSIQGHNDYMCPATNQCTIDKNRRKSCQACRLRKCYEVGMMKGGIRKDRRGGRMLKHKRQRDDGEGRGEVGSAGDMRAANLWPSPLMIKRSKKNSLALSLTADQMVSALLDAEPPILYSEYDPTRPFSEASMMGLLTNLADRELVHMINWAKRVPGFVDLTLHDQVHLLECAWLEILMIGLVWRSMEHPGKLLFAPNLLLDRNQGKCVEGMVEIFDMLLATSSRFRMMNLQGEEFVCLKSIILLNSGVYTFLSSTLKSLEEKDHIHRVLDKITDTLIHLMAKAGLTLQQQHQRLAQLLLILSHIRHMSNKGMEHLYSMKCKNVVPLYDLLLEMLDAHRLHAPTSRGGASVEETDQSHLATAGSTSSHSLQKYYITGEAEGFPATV
Sequence of Estrogen receptor beta (Homo sapiens) (Q92731 whole entry, looked up): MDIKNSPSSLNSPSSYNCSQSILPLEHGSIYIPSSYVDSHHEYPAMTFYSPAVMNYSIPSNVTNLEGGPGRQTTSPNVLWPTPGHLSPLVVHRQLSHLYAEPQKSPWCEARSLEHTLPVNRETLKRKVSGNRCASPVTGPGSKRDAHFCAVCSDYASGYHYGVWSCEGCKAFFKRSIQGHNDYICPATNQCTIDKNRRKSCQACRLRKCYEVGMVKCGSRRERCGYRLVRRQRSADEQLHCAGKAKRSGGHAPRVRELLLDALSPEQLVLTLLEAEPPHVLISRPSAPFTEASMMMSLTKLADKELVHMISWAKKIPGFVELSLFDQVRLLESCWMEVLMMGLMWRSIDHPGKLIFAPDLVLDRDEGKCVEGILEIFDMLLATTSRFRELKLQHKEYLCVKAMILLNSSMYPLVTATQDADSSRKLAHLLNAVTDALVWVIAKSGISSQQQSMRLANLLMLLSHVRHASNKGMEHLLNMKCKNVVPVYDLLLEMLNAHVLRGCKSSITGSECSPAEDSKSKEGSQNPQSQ
Sequence of Thyrotropin receptor (Homo sapiens) (P16473 whole entry, looked up): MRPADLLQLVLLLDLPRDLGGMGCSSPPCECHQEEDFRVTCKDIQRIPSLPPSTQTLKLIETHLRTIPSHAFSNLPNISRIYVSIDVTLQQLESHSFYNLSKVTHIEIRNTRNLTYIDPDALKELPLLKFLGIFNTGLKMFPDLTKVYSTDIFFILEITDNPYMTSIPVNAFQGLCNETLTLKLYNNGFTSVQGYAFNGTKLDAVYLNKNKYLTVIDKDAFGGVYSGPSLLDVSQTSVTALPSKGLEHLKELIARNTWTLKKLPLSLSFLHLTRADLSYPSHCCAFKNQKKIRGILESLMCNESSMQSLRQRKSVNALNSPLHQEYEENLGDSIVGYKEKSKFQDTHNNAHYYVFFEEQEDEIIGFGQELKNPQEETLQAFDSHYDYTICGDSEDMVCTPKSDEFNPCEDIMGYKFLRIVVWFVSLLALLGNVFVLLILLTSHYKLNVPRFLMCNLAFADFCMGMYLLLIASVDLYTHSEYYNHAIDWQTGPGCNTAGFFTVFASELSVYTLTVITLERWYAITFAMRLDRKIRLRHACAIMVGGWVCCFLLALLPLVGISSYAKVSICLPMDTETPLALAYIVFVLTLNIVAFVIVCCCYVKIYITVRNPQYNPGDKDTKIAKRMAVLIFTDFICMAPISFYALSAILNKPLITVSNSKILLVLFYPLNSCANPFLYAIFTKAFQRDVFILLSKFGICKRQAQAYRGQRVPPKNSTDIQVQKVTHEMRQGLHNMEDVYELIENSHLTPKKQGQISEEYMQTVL

CN1CCN(C2Cc3ccccc3Sc3ccc(Cl)cc32)CC1 (stereo unspecified)
inactive: [2] | [3] | [4] | [6] | [8] | [10] | [11] | [12]
active: [1] 29.8 µM | [5] 6.68 µM | [7] 21.1 µM | [9] 18.8 µM

CN(C)c1ccc(N=Nc2ccccc2C(=O)O)cc1
active: [3] 8.63 µM | [14] 21.7 µM | [15] 24.3 µM | [5] 2.17 µM | [16] 15.4 µM | [17] 68.6 µM
inactive: [2] | [13] | [4] | [6] | [7] | [9] | [10]

O=C(Nc1ccc(Cl)cc1)Nc1ccc(Cl)c(C(F)(F)F)c1
inactive: [18] | [3] | [14] | [4] | [6] | [10] | [11]
active: [2] 9.44 µM | [5] 7.5 µM | [16] 7.5 µM | [17] 11.9 µM | [7] 13.3 µM | [9] 13.3 µM | [19] 26.6 µM

CCCOc1sc(C(=O)N2CCC(c3cc(CN)ccc3F)CC2)c(C)c1Br
inactive: [4] | [5] | [8] | [10] | [11]
active: [1] 39.7 µM | [13] 62.8 µM | [15] 25 µM | [17] 56 µM | [7] 28.1 µM | [9] 25 µM | [19] 56 µM

O=S(=O)(O)CCCN1CCOCC1
inactive: [2] | [3] | [13] | [14] | [15] | [4] | [5] | [6] | [16] | [17] | [7] | [9] | [10] | [11] | [19] | [12] | [20]

CN(C)CCN1CCOCC1
inactive: [2] | [3] | [13] | [14] | [15] | [4] | [5] | [6] | [16] | [17] | [7] | [9] | [10] | [11] | [19] | [12] | [20]

CC(C(O)c1ccccc1)N(C)CCOC(c1ccccc1)c1ccccc1 (stereo unspecified)
active: [5] 21.1 µM | [17] 29.8 µM | [7] 29.8 µM | [9] 18.8 µM
inactive: [2] | [18] | [3] | [13] | [4] | [6] | [10] | [11] | [12]

S=P(N1CC1)(N1CC1)N1CC1
inactive: [2] | [18] | [3] | [13] | [4] | [17] | [7] | [9] | [10] | [12] | [20]
active: [15] 57.4 µM | [5] 22.9 µM

CCOCN(C(=O)CS(=O)(=O)O)c1c(C)cccc1CC
inactive: [2] | [3] | [13] | [14] | [15] | [4] | [5] | [6] | [16] | [17] | [7] | [9] | [10] | [11] | [19] | [12] | [20]

CCN(CC)CCOc1ccc(C(O)(Cc2ccc(Cl)cc2)c2ccc(C)cc2)cc1 (stereo unspecified)
active: [5] 5.96 µM | [16] 10.6 µM | [7] 26.6 µM | [9] 29.8 µM | [19] 29.8 µM
inactive: [2] | [18] | [3] | [4] | [6] | [10] | [11] | [12] | [20]

CC(=O)Oc1ccc(C2(c3ccc(OC(C)=O)cc3)Oc3ccccc3NC2=O)cc1
inactive: [2] | [18] | [3] | [13] | [14] | [4] | [6] | [17] | [9] | [10] | [11] | [12]
active: [5] 8.41 µM | [16] 1.88 µM

CCN(CC)CCOC(=O)C1(C2CCCCC2)CCCCC1
active: [7] 26.6 µM | [19] 29.8 µM
inactive: [2] | [18] | [3] | [13] | [15] | [4] | [6] | [16] | [17] | [8] | [10] | [11] | [12] | [20]

CCCCCCCC/C=C/CCCOC(C)=O
active: [5] 48.6 µM
inactive: [2] | [3] | [13] | [14] | [15] | [4] | [6] | [16] | [17] | [7] | [9] | [10] | [11] | [19] | [12]

NC1(c2ccc(-c3nc4ccn5c(=O)[nH]nc5c4cc3-c3ccccc3)cc2)CCC1
inactive: [2] | [18] | [3] | [13] | [4] | [6] | [10] | [11] | [20]
active: [5] 0.0944 µM | [7] 1.19 µM | [9] 2.11 µM | [19] 29.8 µM
